{
  "source": "PubChem BioAssay (Tox21)",
  "note": "Inconclusive results are not listed. The source made the active and inactive calls. The call rests on the fitted dose curve; in most records, active means well fitted activation curve with a large enough effect in the repeat runs; inconclusive means weak or mixed curves; inactive means flat fitted curve, though single readings scatter. On the % scale 0 is the no-effect control and ±100 the full control effect.",
  "data": [
    {"test": "Caspase-3/7 induction in HepG2 cells by small molecules, qHTS assay (AID 1346978); further: nearly all actives have a fitted effect of over 15% in size", "details": "HepG2 caspase-3/7 activation, Caspase-Glo luminescence, 17 h; series mostly up to 92.4 µM; caspase activation: at the top concentration", "source_text": "National Center for Advancing Translational Sciences [NCATS] NIH Chemical Genomics Center [NCGC] U.S. Environmental Protection Agency [EPA] National Institutes of Environmental Health Sciences [NIEHS] National Toxicology Program [NTP] Assay overview: Apoptosis is a process of programmed cell death and plays a central role in the development of multicellular organisms. It is a highly regulated process and induces cell death by activating caspases, which are the members of cysteine aspartic acid-specific protease (caspase) family. Caspases involved in apoptosis are classified by their mechanism of action as initiator caspases (caspase-2, -8, -9 and -10) and executioner caspases (caspase-3, -6, and -7). Inhibition of apoptosis results in number of cancers, autoimmune diseases, inflammatory diseases and viral infection. To identify small molecule compounds that induce apoptosis, a homogeneous, luminescent Caspase-Glo 3/7 assay was used. Wild type HepG2 cells were used to screen Tox21 libraries for identifying caspase-3/7 activity inducers.\nAssay Protocol Summary: HepG2 cells were dispensed at 2,000 per well in 5uL of culture medium into white solid bottom 1536-well plates (Corning Life Sciences, Corning, NY) using a Multidrop Combi (Thermo Scientific, Waltham, MA) dispenser. The assay plates were incubated at 37 C and 5% CO2 for 5hr, and then 23nL of compounds dissolved in DMSO and positive control were transferred using a Pintool station (Wako, San Diego, CA). The assay plates were incubated at 37C and 5% CO2 for 17hr. For caspase-3/7 activity read, 4uL of Caspase-Glo 3/7 reagent (Promega Corporation, Madison, WI) was added to each well of the assay plates using Flying Reagent Dispenser (FRD, Aurora Discovery, San Diego, CA) and incubated the assay plates at room temperature for 30min. The luminescence signal was quantified using a ViewLux plate reader (Perkin Elmer, Shelton, CT).", "values": [
      {"smiles": "COc1ccnc(CS(=O)c2nc3cc(OC(F)F)ccc3[nH]2)c1OC", "note": "(stereo not given)", "caspase activation": "-1.45% (inactive)"},
      {"smiles": "NC(=O)Cc1cccc2ccccc12", "caspase activation": "0.261% (inactive)"},
      {"smiles": "Nc1c2c(nc3c1CCC3)CCCC2", "caspase activation": "0.344% [at 42.5 µM] (inactive)"},
      {"smiles": "CC(=O)N[C@H]1[C@H]([C@H](O)[C@H](O)CO)OC(C(=O)O)=C[C@@H]1N=C(N)N", "caspase activation": "0.588% [at 42.5 µM] (inactive)"},
      {"smiles": "CC(=O)c1ccc2ccccc2c1", "caspase activation": "-0.194% (inactive)"},
      {"smiles": "CC(C)(C)OC(=O)c1cccc(N)c1", "caspase activation": "-2.8% (inactive)"},
      {"smiles": "N[C@H](C(=O)O)[C@@H](O)c1ccc(O)c(O)c1", "caspase activation": "-1.41% [at 42.5 µM] (inactive)"},
      {"smiles": "O=C(O)c1cc(C(=O)O)cc(C(=O)O)c1", "caspase activation": "0.839% (inactive)"},
      {"smiles": "CC(=O)N1C[C@H](O)C[C@H]1C(=O)O", "caspase activation": "1.34% [at 42.5 µM] (inactive)"},
      {"smiles": "O=S(=O)(O)c1cccc2c(S(=O)(=O)O)cccc12", "caspase activation": "-1.54% (inactive)"},
      {"smiles": "CCC(C)(CN(C)C)OC(=O)c1ccccc1", "note": "(stereo not given)", "caspase activation": "3.7% [at 42.5 µM] (inactive)"},
      {"smiles": "C=CC(=O)OCCCl", "caspase activation": "0.915% (inactive)"},
      {"smiles": "CN1CCC(=C2c3ccccc3CCc3cccnc32)CC1", "caspase activation": "-0.983% [at 42.5 µM] (inactive)"},
      {"smiles": "CCOc1ccccc1OCC", "caspase activation": "-1.51% (inactive)"},
      {"smiles": "COc1ccc2cc1Oc1cc3c(cc1OC)CC[N+](C)(C)[C@H]3Cc1ccc(cc1)Oc1c(OC)c(OC)cc3c1[C@@H](C2)[N+](C)(C)CC3", "caspase activation": "1.29% [at 42.5 µM] (inactive)"},
      {"smiles": "CC(C)C1CCC(O)CC1", "note": "(stereo not given)", "caspase activation": "1.37% (inactive)"},
      {"smiles": "CCO[Si](OCC)(OCC)c1ccccc1", "caspase activation": "-1.17% (inactive)"},
      {"smiles": "CCN(Cc1ccccc1)c1ccccc1", "caspase activation": "0.182% (inactive)"},
      {"smiles": "COC(=O)C1=C(C)NC(C)=C(C(=O)OC(C)C)C1c1cccc2nonc12", "note": "(stereo not given)", "caspase activation": "0.344% [at 42.5 µM] (inactive)"},
      {"smiles": "CNCC(O)c1ccc(O)c(O)c1", "note": "(stereo not given)", "caspase activation": "0.0478% [at 42.5 µM] (inactive)"},
      {"smiles": "Nc1ccn([C@@H]2O[C@H](CO)[C@@H](O)C2(F)F)c(=O)n1", "caspase activation": "0.0074% [at 42.5 µM] (inactive)"},
      {"smiles": "Nc1ccn([C@@H]2O[C@H](CO)[C@@H](O)[C@@H]2O)c(=O)n1", "caspase activation": "-3.07% (inactive)"},
      {"smiles": "CC(=O)NC(=O)c1ccccc1O", "caspase activation": "1.69% [at 42.5 µM] (inactive)"},
      {"smiles": "CCCCCCC#CC(=O)OC", "caspase activation": "-0.583% (inactive)"},
      {"smiles": "CCOC(=O)COC(=O)c1ccccc1C(=O)OCC", "caspase activation": "-0.266% (inactive)"},
      {"smiles": "CCCCCCCCCCCCCCCCCCO", "caspase activation": "-0.444% [at 42.5 µM] (inactive)"},
      {"smiles": "C[N+](C)(CCOc1ccccc1)Cc1cccs1", "caspase activation": "-1.73% [at 42.5 µM] (inactive)"},
      {"smiles": "CC(C)[C@H]1CC[C@@H](C)CC1=O", "caspase activation": "3.63% (inactive)"},
      {"smiles": "CC/C=C\\CCOC(C)OCC", "note": "(stereo not given)", "caspase activation": "-0.843% [at 42.5 µM] (inactive)"},
      {"smiles": "CC(C)CC(C)(N)C#N", "note": "(stereo not given)", "caspase activation": "1.7% (inactive)"},
      {"smiles": "CCCCN1C=CN(C)C1", "caspase activation": "1.6% [at 19 µM] (inactive)"},
      {"smiles": "[K+]", "caspase activation": "-0.959% (inactive)"},
      {"smiles": "O=C(O)CNC(=O)c1ccc(CO)o1", "caspase activation": "-0.459% (inactive)"},
      {"smiles": "CCCCCCCCCC[N+](C)(C)[O-]", "caspase activation": "1.1% (inactive)"},
      {"smiles": "CC[N+](CC)(CC)CCOc1cccc(OCC[N+](CC)(CC)CC)c1OCC[N+](CC)(CC)CC", "caspase activation": "0.749% [at 42.5 µM] (inactive)"},
      {"smiles": "Cc1ncc([C@@H](CCCCCCc2ccc3c(n2)NCCC3)CC(=O)O)cn1", "caspase activation": "0.522% (inactive)"},
      {"smiles": "COc1cc(C(=O)OC(COCCC(C)C)CN2CCOCC2)cc(OC)c1OC", "note": "(stereo not given)", "caspase activation": "0.273% [at 42.5 µM] (inactive)"},
      {"smiles": "C=C(C)C(=O)OCC(O)CO", "note": "(stereo not given)", "caspase activation": "-1.13% [at 42.5 µM] (inactive)"},
      {"smiles": "CC[N+](CC)(CC(=O)Nc1c(C)cccc1C)Cc1ccccc1", "note": "(tested in a mixture with another compound)", "caspase activation": "0.812% [at 42.5 µM] (inactive)"},
      {"smiles": "O=[N+]([O-])c1cncn1CCN1CCOCC1", "caspase activation": "-0.709% [at 42.5 µM] (inactive)"}
    ]}
  ]
}
